SIRT5 inh: SIRT5 desuccinylase inhibitors, primary screen, biochemical, fluorescence imaging, single point, set 5; NAD-dependent protein deacylase sirtuin-5, mitochondrial (Homo sapiens), Q9NXA8; Purified SirT5, succinyl-peptide AMC, trypsin-coupled fluorescence; inhibition, % at 15 µM; 1.1% of 330,000 active; in the data active means inhibition above about 15%
CDK5 p35 inh: inhibitors of human CDK5/p35 kinase, primary screen, biochemical, single concentration; Cyclin-dependent kinase 5 (Homo sapiens) + Cyclin-dependent kinase 5 activator 1 (Homo …; Recombinant CDK5/p35, ADP-Glo luminescence, 60 min; inhibition, % at 10 µM; 0.01% of 330,000 active; AID 488839, 2010;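 active means highest replicate inhibition of at least 50% and at least 75% of replicates reaching 50%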;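 further: plate controls were DMSO neutral control for no effect and GW8510 at 10 µM for full effect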
PvdQ acylase: P. aeruginosa PvdQ acylase inhibitors, primary screen, biochemical, fluorescence, plate reader and imaging, single point; 0.063% of 340,000 active; PvdQ acylase [Pseudomonas aeruginosa LESB58]; AID 488965, 2010; purified PvdQ acylase; inhibition, % at 10 µM; in the data active means inhibition above about 30%, passing the limit was not always enough;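 further: 0% = vehicle neutral wells and 100% = reference inhibitor wells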
PglD inh: C. jejuni PglD acetyltransferase inhibitors, primary screen, biochemical, DTNB colorimetric, single point; purified PglD enzyme, DTNB colorimetric CoA detection; inhibition, % at 12.5 µM; 0.098% of 360,000 active; in the data active means inhibition above about 16%, passing the limit was not always enough
FGF22 binding: binders of human FGF22 protein, primary screen, FGF22 synaptogenesis inhibitor project, biophysical, thermal shift, single point; Fibroblast growth factor 22 (Homo sapiens), Q9HCT0; recombinant FGF22 thermal shift, SYPRO orange fluorescence; percent of sucrose octasulfate shift, DMSO zero; activity (Tm shift, normalised), % at 9.99 µM; 1.5% of 340,000 active;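 active means mean Tm shift, scaled 0 neutral to 100 positive control, at about 1.3% or above, every replicate too, limit read from the data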
Target sequence (Q9HCT0 whole entry, looked up): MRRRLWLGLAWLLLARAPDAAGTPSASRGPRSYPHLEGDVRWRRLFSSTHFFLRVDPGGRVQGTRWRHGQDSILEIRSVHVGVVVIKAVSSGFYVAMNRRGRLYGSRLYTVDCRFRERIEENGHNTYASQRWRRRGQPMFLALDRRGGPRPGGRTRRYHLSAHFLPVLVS
dFosB activator: activators of delta FosB homodimer, primary screen, biochemical, fluorescence polarization, TAMRA-CDK5 oligo, single point | Protein FosB (Mus musculus), P13346 | purified delta FosB; percent of positive-control signal above neutral wells | activation, % at 25 µM | 0.99% of 340,000 active;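 active means mean activation above about 17%, with every replicate also reaching it, limit read from the data, passing the limit was not always enough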
Target sequence (P13346 whole entry, looked up): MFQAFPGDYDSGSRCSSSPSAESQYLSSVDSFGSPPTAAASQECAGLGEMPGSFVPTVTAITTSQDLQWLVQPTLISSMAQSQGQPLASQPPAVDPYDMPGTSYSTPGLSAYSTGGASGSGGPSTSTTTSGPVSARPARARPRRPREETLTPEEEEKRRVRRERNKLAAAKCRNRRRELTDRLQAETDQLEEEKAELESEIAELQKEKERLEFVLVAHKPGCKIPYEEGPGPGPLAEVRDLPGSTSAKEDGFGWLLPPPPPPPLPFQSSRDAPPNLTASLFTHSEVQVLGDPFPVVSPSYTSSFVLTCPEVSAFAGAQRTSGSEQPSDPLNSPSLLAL
* marks the source's active call; other numbers are inactive results. A selection: hits, their analogues and other compounds. The true share with any hit is near 2.8%.

For Cc1noc(C)c1S(=O)(=O)N(C)C[C@H]1OCCCC[C@H](C)Oc2ccc(NC(=O)Nc3ccc(F)cc3)cc2C(=O)N([C@H](C)CO)C[C@@H]1C the results were SIRT5 inh 1, PglD inh -4 and FGF22 binding 0.
COC(=O)N(C)C[C@@H]1OCc2cn(nn2)CCCC(=O)N([C@H](C)CO)C[C@H]1C was read as SIRT5 inh 3, PglD inh -2 and FGF22 binding 0.
`O=C(Cc1c(Cl)cccc1Cl)Nc1cccnc1` gave SIRT5 inh 0, CDK5 p35 inh -1, PvdQ acylase -20, FGF22 binding 43* and dFosB activator -3.
`CCN1CCN(c2ccc(Nc3ccnc4ccccc34)cc2)CC1` gave SIRT5 inh 1, CDK5 p35 inh 1, PvdQ acylase 6, PglD inh -1, FGF22 binding 0 and dFosB activator 36*.
Screening CCN1CCN(C(=O)/C(C#N)=C/c2ccc(OC(F)F)cc2)CC1 returned SIRT5 inh 18*, CDK5 p35 inh -3, PvdQ acylase 1, PglD inh -1, FGF22 binding 42 and dFosB activator 0.
O=C(Nc1ccc(N2CCCC2)cc1)c1ccc(Br)o1 was read as CDK5 p35 inh 2, PvdQ acylase -7, PglD inh 0 and dFosB activator 40*.
`O=C(COC(=O)Cc1ccc(Cl)cc1)Nc1c(F)cccc1F` gave SIRT5 inh 9, CDK5 p35 inh 0, PvdQ acylase 1, PglD inh -3, FGF22 binding 44* and dFosB activator -7.
Screening COc1ccc(S(=O)(=O)Nc2ccc3c(c2)C(=O)N([C@@H](C)CO)C[C@@H](C)[C@@H](CN(C)Cc2ccc(C(=O)O)cc2)OCCCC[C@H](C)O3)cc1 returned SIRT5 inh 6, PglD inh 1 and FGF22 binding 1.
`CCCn1c(O)c(/C=C2\C=NN=C2c2ccccc2)sc1=S` gave CDK5 p35 inh -2, PvdQ acylase -19, PglD inh -1 and dFosB activator 2.
CCC(CC)c1nnc(NC(=O)C2=NNC(=O)CC2)s1 was read as SIRT5 inh 2, CDK5 p35 inh 2, PvdQ acylase -8, FGF22 binding 43* and dFosB activator -3.
O=C(NCCNC(=O)Oc1cccc2ccccc12)Oc1cccc2ccccc12 was read as SIRT5 inh 26*, CDK5 p35 inh 1, PvdQ acylase -10, PglD inh 0, FGF22 binding 0 and dFosB activator 2.
Screening COc1cccc(C2=NNC(=NCc3ccccc3)SC2)c1 returned SIRT5 inh -3, CDK5 p35 inh 0, PvdQ acylase -17, FGF22 binding 0 and dFosB activator -12.
Screening CNC[C@H]1Oc2cc(C#Cc3ccncc3)ccc2S(=O)(=O)N([C@H](C)CO)C[C@@H]1C returned SIRT5 inh -4, PglD inh 1 and FGF22 binding 0.
`C#CCOCCOCCOCCNc1nc(N2CCN(C(=O)[C@H](CCCN=C(N)N)n3cc(C(N)[C@@H](C)CC)nn3)CC2)nc(N2CCN(C(=O)[C@H](CC(N)=O)n3cc([C@@H](N)C(C)C)nn3)CC2)n1` (stereo partly drawn) gave CDK5 p35 inh 1, PvdQ acylase 1, PglD inh 0, FGF22 binding 0 and dFosB activator 12.
Screening COc1ccc(S(=O)(=O)Nc2ccc3c(c2)C(=O)N([C@@H](C)CO)C[C@@H](C)[C@H](CN(C)C(=O)Nc2ccc(F)cc2)OCCCC[C@@H](C)O3)cc1 returned SIRT5 inh 8, PglD inh -4 and FGF22 binding 18*.
Screening O=[N+]([O-])c1ccc2nc(C(O)C(O)c3nc4ccc([N+](=O)[O-])cc4[nH]3)[nH]c2c1 (stereo not drawn) returned SIRT5 inh 100*, CDK5 p35 inh 0, PvdQ acylase -1, PglD inh -3, FGF22 binding 0 and dFosB activator inconclusive.
`Cc1ccc(N2CC(O)=C(c3nc4ccccc4c(=O)[nH]3)C2=N)cc1C` gave SIRT5 inh -1, CDK5 p35 inh 1, PvdQ acylase 6, FGF22 binding 43* and dFosB activator 13.
`C[C@@H]1CN([C@@H](C)CO)C(=O)Cc2cc(NC(=O)Nc3ccc4c(c3)OCO4)ccc2O[C@H]1CN(C)Cc1ccccc1` gave SIRT5 inh 7, PglD inh -7 and FGF22 binding 0.
For O=C(COc1ccccc1)Nc1nc2cc3c(cc2s1)OCCO3 the results were SIRT5 inh -3, CDK5 p35 inh 0, PvdQ acylase -3, PglD inh -6, FGF22 binding 0 and dFosB activator 2.
Cc1ccccc1-c1ccc([C@H]2[C@H](CO)N3C(=O)CN(C(=O)c4ccncc4)C[C@@H]23)cc1 was read as SIRT5 inh -4 and FGF22 binding 0.
C[C@@H]1CCCCO[C@H](CN(C)C(=O)CCCN(C)C)[C@@H](C)CN([C@@H](C)CO)C(=O)c2cc(N(C)C)ccc2O1 was read as SIRT5 inh 16*, PglD inh 1 and FGF22 binding -1.
`C[C@@H]1CN([C@@H](C)CO)S(=O)(=O)c2ccc(/C=C/c3ccccc3)cc2O[C@@H]1CN(C)C(=O)NC1CCCC1` gave SIRT5 inh 20*, PglD inh 44 and FGF22 binding 0.
Screening C[C@@H]1CCCCO[C@@H](CN(C)Cc2ccc(C(F)(F)F)cc2)[C@H](C)CN([C@H](C)CO)C(=O)c2cc(NS(=O)(=O)c3cccs3)ccc2O1 returned SIRT5 inh 8, PglD inh 4 and FGF22 binding -1.
O=C(Nc1ccc(Cl)cc1Cl)N1CCN(c2ncccn2)CC1 was read as SIRT5 inh 0, CDK5 p35 inh -1, PvdQ acylase -13, PglD inh -9, FGF22 binding 43* and dFosB activator -4.
COc1cc2[nH]c(=O)n(CCCCCC(=O)N3CCN(c4ccccn4)CC3)c(=O)c2cc1OC was read as SIRT5 inh 24*, CDK5 p35 inh 1, PvdQ acylase 5, PglD inh -1 and dFosB activator -9.
For C[C@H]1CN([C@@H](C)CO)C(=O)c2cc(NC(=O)c3ccncc3)ccc2O[C@H]1CN(C)S(=O)(=O)c1ccc(Cl)cc1 the results were SIRT5 inh -2, PglD inh 4 and FGF22 binding 0.
